According to PubChem BioAssay AID1159580 (chemical genetic matrix, 2015):
Values joined by “and” are separate entries in the source; they are usually repeats but may differ in a detail not shown here. Identical values can stand only once. About 2,000 (36%) of roughly 5,500 compounds were called active. Another 18% or so got no clear call; they are omitted. Cut-off read from the data, not from the text of the source: active = normalized growth mostly below about 0.91 (no sharp cut-off); inconclusive = no clear call, values can overlap the other calls; inactive = mostly above about 0.92. The list shows a part of the results.

Assay: chemical genetic growth profiling, strain panel (AID 1159580);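 note: tested at 20 µM; growth read once vehicle control cultures reached saturation at 30 °C; 1 = growth at the plate median or of vehicle wells; lower values mean less growth of the strain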
Settings: S. cerevisiae deletion strains, growth OD

Measured: normalized growth

CC1(C)O[C@H]2CC(=O)OC[C@]23[C@H]2CC[C@@]4(C)[C@H](c5ccoc5)OC(=O)[C@H]5O[C@]54[C@]2(C)C(=O)C[C@@H]13
inactive: locus YAL013W, strain DEP1, stronger effect = lower value 1.02 | locus YAL021C, strain ccr4, stronger effect = lower value 0.982 | locus YAL026C, strain drs2, stronger effect = lower value 0.99 | locus YAL030W, strain snc1, stronger effect = lower value 0.98 | locus YBL061C, strain skt5, stronger effect = lower value 0.987 | locus YBR009C, strain hhf1, stronger effect = lower value 0.968 | locus YBR023C, strain chs3, stronger effect = lower value 0.995 | locus YBR171W, strain sec66, stronger effect = lower value 0.964 | locus YBR229C, strain ROT2, stronger effect = lower value 1.01 | locus YBR231C, strain swc5, stronger effect = lower value 1 | locus YBR279W, strain paf1, stronger effect = lower value 0.992 | locus YCL011C, strain gbp2, stronger effect = lower value 0.98 | locus YCL016C, strain dcc1, stronger effect = lower value 0.99 | locus YCL029C, strain bik1, stronger effect = lower value 0.976 | locus YCL061C, strain MRC1, stronger effect = lower value 0.974 | locus YCL069W, strain vba3, stronger effect = lower value 0.969 | locus YCR088W, strain abp1, stronger effect = lower value 0.984 | locus YDL005C, strain med2, stronger effect = lower value 0.962 | locus YDL035C, strain GPR1, stronger effect = lower value 1.02 | locus YDL040C, strain nat1, stronger effect = lower value 0.984 | locus YDL074C, strain BRE1, stronger effect = lower value 0.992 | locus YDL101C, strain DUN1, stronger effect = lower value 0.985 | locus YDL134C, strain PPH21, stronger effect = lower value 1.01 | locus YDL185W, strain tfp1, stronger effect = lower value 0.962 | locus YDL192W, strain arf1, stronger effect = lower value 0.988 | locus YDR001C, strain nth1, stronger effect = lower value 0.984 | locus YDR069C, strain doa4, stronger effect = lower value 0.989 | locus YDR101C, strain arx1, stronger effect = lower value 0.998 | locus YDR137W, strain rgp1, stronger effect = lower value 1.01 | locus YDR150W, strain NUM1, stronger effect = lower value 0.994 | locus YDR159W, strain sac3, stronger effect = lower value 0.99 | locus YDR162C, strain NBP2, stronger effect = lower value 1.02 | locus YDR195W, strain ref2 0.967 | locus YDR297W, strain sur2, stronger effect = lower value 1.01 | locus YDR318W, strain mcm21, stronger effect = lower value 0.994 | locus YDR334W, strain swr1, stronger effect = lower value 0.958 | locus YDR335W, strain msn5, stronger effect = lower value 0.986 | locus YDR388W, stronger effect = lower value 1.01 | locus YDR392W, strain spt3, stronger effect = lower value 0.986 | locus YDR502C, strain sam2, stronger effect = lower value 0.99 | locus YEL003W, strain gim4, stronger effect = lower value 0.981 | locus YEL037C, strain rad23, stronger effect = lower value 0.971 | locus YEL061C, strain CIN8 (second series), stronger effect = lower value 0.991 | locus YEL061C, strain CIN8, stronger effect = lower value 1 | locus YER015W, strain faa2, stronger effect = lower value 0.989 | locus YER016W, strain bim1, stronger effect = lower value 0.98 | locus YER110C, stronger effect = lower value 0.975 | locus YER111C, strain swi4, stronger effect = lower value 0.95 | locus YER155C, strain BEM2 (second series), stronger effect = lower value 0.952 | locus YER155C, strain BEM2, stronger effect = lower value 0.995 | locus YER167W, strain BCK2, stronger effect = lower value 1 | locus YFR010W, strain ubp6, stronger effect = lower value 0.986 | locus YGL078C, strain dbp3, stronger effect = lower value 0.985 | locus YGL086W, strain mad1, stronger effect = lower value 0.993 | locus YGL167C, strain pmr1, stronger effect = lower value 0.975 | locus YGL173C, strain kem1, stronger effect = lower value 0.982 | locus YGL227W, strain vid30, stronger effect = lower value 0.987 | locus YGL240W, strain doc1, stronger effect = lower value 0.962 | locus YGL248W, strain PDE1, stronger effect = lower value 1.02 | locus YGL253W, strain hxk2, stronger effect = lower value 1.01 | locus YGR135W, strain pre9, stronger effect = lower value 1 | locus YGR229C, strain SMI1, stronger effect = lower value 1.04 | locus YGR252W, strain gcn5, stronger effect = lower value 1.07 | locus YHR013C, strain ard1, stronger effect = lower value 0.95 | locus YHR027C, strain rpn1, stronger effect = lower value 0.993 | locus YHR030C, strain SLT2, stronger effect = lower value 1 and 1.01 | locus YHR079C, strain IRE1 (second series), stronger effect = lower value 0.98 | locus YHR079C, strain IRE1, stronger effect = lower value 1.03 | locus YHR094C, strain hxt1, stronger effect = lower value 0.984 | locus YHR129C, strain ARP1, stronger effect = lower value 1 | locus YHR142W, strain chs7, stronger effect = lower value 0.973 | locus YHR200W, strain rpn10, stronger effect = lower value 0.987 | locus YIL066C, strain RNR3, stronger effect = lower value 1.02 | locus YIL073C, strain SPO22, stronger effect = lower value 0.932 | locus YIL125W, strain kgd1, stronger effect = lower value 0.997 | locus YIR030C, strain dcg1, stronger effect = lower value 0.984 | locus YJL092W, strain hpr5, stronger effect = lower value 0.962 | locus YJL095W, strain BCK1 (second series), stronger effect = lower value 0.966 | locus YJL095W, strain BCK1, stronger effect = lower value 0.985 and 1.03 | locus YJL115W, strain asf1, stronger effect = lower value 0.95 | locus YJL129C, strain trk1, stronger effect = lower value 0.973 | locus YJL134W, strain LCB3, stronger effect = lower value 1 | locus YJL154C, strain vps35, stronger effect = lower value 0.975 | locus YJL164C, strain tpk1, stronger effect = lower value 0.986 | locus YJL166W, strain qcr8, stronger effect = lower value 0.979 | locus YJL168C, strain set2, stronger effect = lower value 0.989 | locus YJL187C, strain SWE1 (second series), stronger effect = lower value 0.996 | locus YJL187C, strain SWE1, stronger effect = lower value 0.967 | locus YJR043C, strain POL32, stronger effect = lower value 1.05 | locus YJR066W, strain TOR1, stronger effect = lower value 0.946 | locus YJR075W, strain HOC1, stronger effect = lower value 0.989 | locus YKL009W, strain mrt4, stronger effect = lower value 0.963 | locus YKL068W, stronger effect = lower value 0.987 | locus YKL085W, strain MDH1 (second series), stronger effect = lower value 0.992 | locus YKL085W, strain MDH1, stronger effect = lower value 0.992 | locus YKL160W, strain elf1, stronger effect = lower value 1 | locus YKR001C, strain vps1, stronger effect = lower value 0.985 | locus YKR026C, strain gcn3, stronger effect = lower value 0.998 | locus YKR091W, strain srl3, stronger effect = lower value 0.98 | locus YLL001W, strain dnm1, stronger effect = lower value 0.959 | locus YLL026W, stronger effect = lower value 0.988 | locus YLL041C, strain sdh2, stronger effect = lower value 0.97 | locus YLR027C, strain aat2, stronger effect = lower value 0.965 | locus YLR039C, strain RIC1, stronger effect = lower value 1.01 | locus YLR058C, strain SHM2, stronger effect = lower value 1 | locus YLR102C, strain apc9, stronger effect = lower value 0.983 | locus YLR113W, strain HOG1, stronger effect = lower value 1.04 | locus YLR221C, strain rsa3, stronger effect = lower value 1 | locus YLR258W, strain gsy2, stronger effect = lower value 0.996 | locus YLR262C, strain YPT6 (second series), stronger effect = lower value 1.01 | locus YLR262C, strain YPT6, stronger effect = lower value 1 | locus YLR268W, strain sec22, stronger effect = lower value 0.961 | locus YLR320W, strain mms22, stronger effect = lower value 0.992 | locus YLR330W, strain CHS5, stronger effect = lower value 0.998 | locus YLR342W, strain FKS1 (second series), stronger effect = lower value 1.07 | locus YLR342W, strain FKS1, stronger effect = lower value 0.975 | locus YLR357W, strain rsc2, stronger effect = lower value 0.99 | locus YLR370C, strain arc18, stronger effect = lower value 0.97 | locus YLR371W, strain rom2, stronger effect = lower value 0.98 | locus YLR384C, strain iki3, stronger effect = lower value 0.999 | locus YLR418C, strain cdc73, stronger effect = lower value 0.994 | locus YML016C, strain PPZ1, stronger effect = lower value 1.01 | locus YML032C, strain rad52, stronger effect = lower value 1.01 | locus YML120C, strain ndi1, stronger effect = lower value 0.969 | locus YML124C, strain tub3, stronger effect = lower value 0.99 | locus YMR058W, strain fet3, stronger effect = lower value 0.974 | locus YMR078C, strain ctf18, stronger effect = lower value 0.982 | locus YMR125W, strain sto1, stronger effect = lower value 0.985 | locus YMR129W, stronger effect = lower value 0.99 | locus YMR205C, strain PFK2, stronger effect = lower value 1.01 | locus YMR223W, strain ubp8, stronger effect = lower value 0.994 | locus YMR231W, strain pep5, stronger effect = lower value 0.981 | locus YMR263W, strain SAP30, stronger effect = lower value 0.985 | locus YMR307W, strain GAS1, stronger effect = lower value 1.04 | locus YNL067W, strain RPL9B, stronger effect = lower value 0.961 | locus YNL071W, strain lat1, stronger effect = lower value 0.995 | locus YNL128W, strain TEP1, stronger effect = lower value 0.993 | locus YNL153C, strain GIM3, stronger effect = lower value 0.994 | locus YNL183C, strain NPR1, stronger effect = lower value 0.934 | locus YNL209W, strain ssb2, stronger effect = lower value 0.979 | locus YNL233W, strain BNI4, stronger effect = lower value 0.997 | locus YNL248C, strain rpa49, stronger effect = lower value 0.979 | locus YNL250W, strain rad50, stronger effect = lower value 0.932 | locus YNL271C, strain bni1, stronger effect = lower value 0.987 | locus YNL298W, strain CLA4, stronger effect = lower value 1 | locus YNL307C, strain MCK1, stronger effect = lower value 0.983 | locus YNL322C, strain KRE1 (second series), stronger effect = lower value 0.959 | locus YNL322C, strain KRE1, stronger effect = lower value 0.997 | locus YNR049C, strain mso1, stronger effect = lower value 0.956 | locus YNR052C, strain pop2, stronger effect = lower value 0.994 | locus YOL006C, strain TOP1, stronger effect = lower value 0.922 | locus YOL012C, strain htz1 0.665 | locus YOL147C, strain pex11, stronger effect = lower value 0.998 | locus YOR001W, strain rrp6, stronger effect = lower value 0.995 | locus YOR061W, strain CKA2, stronger effect = lower value 1.01 | locus YOR069W, strain VPS5, stronger effect = lower value 1 | locus YOR070C, strain gyp1, stronger effect = lower value 0.992 | locus YOR080W, strain dia2, stronger effect = lower value 0.961 | locus YOR083W, strain WHI5, stronger effect = lower value 0.975 | locus YOR106W, strain vam3, stronger effect = lower value 1.01 | locus YOR136W, strain idh2, stronger effect = lower value 0.985 | locus YOR144C, strain elg1, stronger effect = lower value 1.01 | locus YOR184W, strain ser1, stronger effect = lower value 0.988 | locus YOR231W, strain MKK1, stronger effect = lower value 1.04 | locus YOR265W, strain rbl2, stronger effect = lower value 0.984 | locus YOR270C, strain vph1, stronger effect = lower value 0.988 | locus YOR290C, strain snf2, stronger effect = lower value 0.973 | locus YOR316C, strain cot1, stronger effect = lower value 0.992 | locus YPL051W, strain arl3, stronger effect = lower value 0.986 | locus YPL078C, strain atp4, stronger effect = lower value 0.97 | locus YPL106C, strain sse1, stronger effect = lower value 0.939 | locus YPL240C, strain hsp82, stronger effect = lower value 0.992 | locus YPL256C, strain CLN2, stronger effect = lower value 1.01 | locus YPR119W, strain clb2, stronger effect = lower value 0.994 | locus YPR141C, strain kar3, stronger effect = lower value 0.991 | locus YPR163C, strain tif3, stronger effect = lower value 1 | locus YPR167C, strain met16, stronger effect = lower value 0.989 | strain wtn01, stronger effect = lower value 0.974
active: locus YBR021W, strain FUR4, stronger effect = lower value 1.21 [resistant]
